# Source: the supplement of paper PMC4022240
# ± gives the standard deviation.
# T1: HaloTag-ATRX ADD domain (163-292)
# T1 chain: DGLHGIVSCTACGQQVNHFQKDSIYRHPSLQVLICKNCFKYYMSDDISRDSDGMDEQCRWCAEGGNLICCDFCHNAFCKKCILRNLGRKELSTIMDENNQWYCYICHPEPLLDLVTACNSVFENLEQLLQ
# How the values were obtained:
# Test in all cases: peptide microarray binding signal (635 nm), min-max normalized on array (fraction of array maximum); higher = stronger binding
# [1] = target: T1, HaloTag-ATRX ADD domain (163-292)
# Protocol: (§1)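 Histone 13-mer peptides were synthesized as cellulose conjugates with a C-terminal 20-atom PEG linker and printed in triplicate on nitrocellulose. The sequence given is the unmodified backbone; PTMs (Kme1/2/3, Kac, Sph/Tph, Rme/Rme2a/Rme2s, Rcit) are listed in the label and the 'peptide modifications' condition. Slides were probed at 4 °C for 1 h with biotin-labelled (HQ)5-HaloTag reader fusions (ATRX-ADD, ING2-PHD) then streptavidin-Alexa647, or with rabbit histone antibodies then anti-rabbit Alexa647. The mean 635 nm signal of the triplicate spots was scaled 0-1 between the lowest and highest values on each array.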
# [2] = target: HaloTag-ING2 PHD (mouse Ing2 200-280)
# Protocol: as §1
# [3] = target: anti-H3K4me3 antibody ab8580
# Protocol: as §1
# [4] = target: anti-H3K9me3 antibody ab8898
# Protocol: as §1
# [5] = peptide region: H2B 7-19, peptide modifications: H2BK11ac H2BK12ac H2BS14ph, binder concentration: 1:2,000 dilution
# [6] = peptide region: H2B 7-19, peptide modifications: H2BK11ac H2BK12ac H2BS14ph, binder concentration: 1:10,000 dilution
# [7] = peptide region: H2B 7-19, peptide modifications: H2BK11ac H2BK12ac H2BK15ac H2BK16ac, binder concentration: 1:2,000 dilution
# [8] = peptide region: H2B 7-19, peptide modifications: H2BK11ac H2BK12ac H2BK15ac H2BK16ac, binder concentration: 1:10,000 dilution
# [9] = peptide region: H2B 1-13, peptide modifications: H2BK5ac, binder concentration: 1:2,000 dilution
# [10] = peptide region: H2B 1-13, peptide modifications: H2BK5ac, binder concentration: 1:10,000 dilution
# [11] = peptide region: H2B 7-19, peptide modifications: H2BK11ac H2BK12ac H2BS14ph H2BK15ac H2BK16ac, binder concentration: 1:2,000 dilution
# [12] = peptide region: H2B 7-19, peptide modifications: H2BK11ac H2BK12ac H2BS14ph H2BK15ac H2BK16ac, binder concentration: 1:10,000 dilution
# [13] = peptide region: H2B 7-19, peptide modifications: H2BK11ac H2BK12ac H2BS14ph H2BK15ac, binder concentration: 1:2,000 dilution
# [14] = peptide region: H2B 7-19, peptide modifications: H2BK11ac H2BK12ac H2BS14ph H2BK15ac, binder concentration: 1:10,000 dilution
binder,measurement,setting,value
APAPKKGSKKAVT [H2B 7-19 A P A P Kac Kac G Sph K K A V T],peptide microarray binding signal,"[1]; peptide region: H2B 7-19, peptide modifications: H2BK11ac H2BK12ac H2BS14ph, binder concentration: 50 nM",0.00197 ± 4e-05
same,peptide microarray binding signal,"[1]; peptide region: H2B 7-19, peptide modifications: H2BK11ac H2BK12ac H2BS14ph, binder concentration: 500 nM",0.00252 ± 9e-05
same,peptide microarray binding signal,"[2]; peptide region: H2B 7-19, peptide modifications: H2BK11ac H2BK12ac H2BS14ph, binder concentration: 10 nM",0.0046 ± 0.00019
same,peptide microarray binding signal,"[2]; peptide region: H2B 7-19, peptide modifications: H2BK11ac H2BK12ac H2BS14ph, binder concentration: 100 nM",0.00163 ± 3.3e-05
same,peptide microarray binding signal,[3]; [5],0.00215 ± 8.8e-05
same,peptide microarray binding signal,[3]; [6],0.000628 ± 6.7e-06
same,peptide microarray binding signal,[4]; [5],0.000423 ± 1.8e-05
same,peptide microarray binding signal,[4]; [6],0.00075 ± 4e-05
APAPKKGSKKAVT [H2B 7-19 A P A P Kac Kac G S Kac Kac A V T],peptide microarray binding signal,"[1]; peptide region: H2B 7-19, peptide modifications: H2BK11ac H2BK12ac H2BK15ac H2BK16ac, binder concentration: 50 nM",0.0047 ± 0.00016
same,peptide microarray binding signal,"[1]; peptide region: H2B 7-19, peptide modifications: H2BK11ac H2BK12ac H2BK15ac H2BK16ac, binder concentration: 500 nM",0.00329 ± 0.00049
same,peptide microarray binding signal,"[2]; peptide region: H2B 7-19, peptide modifications: H2BK11ac H2BK12ac H2BK15ac H2BK16ac, binder concentration: 10 nM",0.00555 ± 0.00016
same,peptide microarray binding signal,"[2]; peptide region: H2B 7-19, peptide modifications: H2BK11ac H2BK12ac H2BK15ac H2BK16ac, binder concentration: 100 nM",0.00524 ± 0.00027
same,peptide microarray binding signal,[3]; [7],0.000264 ± 1e-05
same,peptide microarray binding signal,[3]; [8],0.000742 ± 1.3e-05
same,peptide microarray binding signal,[4]; [7],0.000982 ± 5.2e-05
same,peptide microarray binding signal,[4]; [8],0.00167 ± 2.8e-05
PEPAKSAPAPKKG [H2B 1-13 P E P A Kac S A P A P K K G],peptide microarray binding signal,"[1]; peptide region: H2B 1-13, peptide modifications: H2BK5ac, binder concentration: 50 nM",0.005486 ± 3.9e-05
same,peptide microarray binding signal,"[1]; peptide region: H2B 1-13, peptide modifications: H2BK5ac, binder concentration: 500 nM",0.0105 ± 0.00072
same,peptide microarray binding signal,"[2]; peptide region: H2B 1-13, peptide modifications: H2BK5ac, binder concentration: 10 nM",0.0119 ± 0.00078
same,peptide microarray binding signal,"[2]; peptide region: H2B 1-13, peptide modifications: H2BK5ac, binder concentration: 100 nM",0.0115 ± 0.00093
same,peptide microarray binding signal,[3]; [9],0.00421 ± 0.0021
same,peptide microarray binding signal,[3]; [10],0.00137 ± 4.9e-05
same,peptide microarray binding signal,[4]; [9],0.00192 ± 0.00022
same,peptide microarray binding signal,[4]; [10],0.0019 ± 0.00011
APAPKKGSKKAVT [H2B 7-19 A P A P Kac Kac G Sph Kac Kac A V T],peptide microarray binding signal,"[1]; peptide region: H2B 7-19, peptide modifications: H2BK11ac H2BK12ac H2BS14ph H2BK15ac H2BK16ac, binder concentration: 50 nM",0.00254 ± 2.9e-05
same,peptide microarray binding signal,"[1]; peptide region: H2B 7-19, peptide modifications: H2BK11ac H2BK12ac H2BS14ph H2BK15ac H2BK16ac, binder concentration: 500 nM",0.00495 ± 8.6e-05
same,peptide microarray binding signal,"[2]; peptide region: H2B 7-19, peptide modifications: H2BK11ac H2BK12ac H2BS14ph H2BK15ac H2BK16ac, binder concentration: 10 nM",0.00639 ± 0.00065
same,peptide microarray binding signal,"[2]; peptide region: H2B 7-19, peptide modifications: H2BK11ac H2BK12ac H2BS14ph H2BK15ac H2BK16ac, binder concentration: 100 nM",0.00163 ± 1.7e-05
same,peptide microarray binding signal,[3]; [11],0.00523 ± 0.00045
same,peptide microarray binding signal,[3]; [12],0.00126 ± 2.2e-05
same,peptide microarray binding signal,[4]; [11],0.000891 ± 6e-05
same,peptide microarray binding signal,[4]; [12],0.00098 ± 1.7e-05
APAPKKGSKKAVT [H2B 7-19 A P A P Kac Kac G Sph Kac K A V T],peptide microarray binding signal,"[1]; peptide region: H2B 7-19, peptide modifications: H2BK11ac H2BK12ac H2BS14ph H2BK15ac, binder concentration: 50 nM",0.001661 ± 1.4e-05
same,peptide microarray binding signal,"[1]; peptide region: H2B 7-19, peptide modifications: H2BK11ac H2BK12ac H2BS14ph H2BK15ac, binder concentration: 500 nM",0.00238 ± 7.1e-05
same,peptide microarray binding signal,"[2]; peptide region: H2B 7-19, peptide modifications: H2BK11ac H2BK12ac H2BS14ph H2BK15ac, binder concentration: 10 nM",0.002447 ± 1.4e-05
same,peptide microarray binding signal,"[2]; peptide region: H2B 7-19, peptide modifications: H2BK11ac H2BK12ac H2BS14ph H2BK15ac, binder concentration: 100 nM",0.000709
same,peptide microarray binding signal,[3]; [13],0.000774 ± 0.00015
same,peptide microarray binding signal,[3]; [14],0.000685 ± 7.2e-06
same,peptide microarray binding signal,[4]; [13],0.000242 ± 2.5e-06
same,peptide microarray binding signal,[4]; [14],0.000461
